According to paper PMC7862700, “An all-to-all approach to the identification of sequence-specific readers for epigenetic DNA modifications on cytosine”:

What was measured:
Experiment in all cases: DAPPL (digital affinity profiling via proximity ligation, sequencing); 10 mM Tris-HCl pH 7.5, 50 mM NaCl, 1 mM DTT, 4% glycerol, room temperature, 30 min; GST-TFs on glutathione beads, 16-mer random dsDNA library, 0.1% formaldehyde crosslink after washing; high values mean tight binding
FLI1 = molecular target: T1, FLI1 (Homo sapiens, UniProt Q01543 1-452); settings: protein: recombinant; tags: N-terminal GST; dsDNA, one strand shown
T1 sequence: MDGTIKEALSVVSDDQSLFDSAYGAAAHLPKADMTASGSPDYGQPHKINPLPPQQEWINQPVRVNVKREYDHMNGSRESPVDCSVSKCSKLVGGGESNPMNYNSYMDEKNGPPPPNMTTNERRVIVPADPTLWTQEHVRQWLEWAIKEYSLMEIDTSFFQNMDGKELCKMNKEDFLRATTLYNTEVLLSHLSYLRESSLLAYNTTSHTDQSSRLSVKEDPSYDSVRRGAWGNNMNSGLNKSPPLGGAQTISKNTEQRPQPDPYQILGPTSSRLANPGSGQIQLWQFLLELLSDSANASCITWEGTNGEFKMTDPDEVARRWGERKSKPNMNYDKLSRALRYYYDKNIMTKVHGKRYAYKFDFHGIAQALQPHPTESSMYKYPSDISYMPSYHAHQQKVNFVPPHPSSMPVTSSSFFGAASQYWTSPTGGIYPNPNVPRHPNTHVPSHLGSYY
How it was run: (§1)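 Human transcription factors carrying a GST fusion were produced in yeast, bound to glutathione beads, tagged with DNA barcodes and pooled together with a tag-only sample. Each pool was held with 200 nmole of a random double-stranded 16-mer DNA library in Tris/NaCl/DTT/glycerol buffer for 30 min at room temperature, then washed, crosslinked in 0.1% formaldehyde, proximity-ligated with BsaI/T4 ligase (1 h, 37 °C), PCR-amplified and sequenced on an Illumina NextSeq500. Binding signal is the read frequency of each hexamer for a given factor divided by its frequency in the tag-only sample.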

ELK1 = molecular target: T2, ELK1 (Homo sapiens, UniProt P19419 1-428); settings: protein: recombinant; tags: N-terminal GST; dsDNA, one strand shown
T2 sequence: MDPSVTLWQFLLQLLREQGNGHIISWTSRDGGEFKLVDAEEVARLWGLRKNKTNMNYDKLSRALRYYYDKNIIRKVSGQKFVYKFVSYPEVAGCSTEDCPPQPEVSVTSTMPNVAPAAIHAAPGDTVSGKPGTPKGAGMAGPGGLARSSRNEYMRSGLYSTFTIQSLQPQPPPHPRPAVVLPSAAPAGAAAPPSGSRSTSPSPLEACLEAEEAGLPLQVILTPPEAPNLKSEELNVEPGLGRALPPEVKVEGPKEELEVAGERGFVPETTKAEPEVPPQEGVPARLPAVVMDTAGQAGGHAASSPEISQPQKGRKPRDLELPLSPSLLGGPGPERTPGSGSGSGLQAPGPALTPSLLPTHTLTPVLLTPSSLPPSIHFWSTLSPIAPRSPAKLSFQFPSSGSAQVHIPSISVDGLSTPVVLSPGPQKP
How it was run: as §1

GABPA = molecular target: T3, GABPA (Homo sapiens, UniProt Q06546 1-454); settings: protein: recombinant; tags: N-terminal GST; dsDNA, one strand shown
T3 sequence: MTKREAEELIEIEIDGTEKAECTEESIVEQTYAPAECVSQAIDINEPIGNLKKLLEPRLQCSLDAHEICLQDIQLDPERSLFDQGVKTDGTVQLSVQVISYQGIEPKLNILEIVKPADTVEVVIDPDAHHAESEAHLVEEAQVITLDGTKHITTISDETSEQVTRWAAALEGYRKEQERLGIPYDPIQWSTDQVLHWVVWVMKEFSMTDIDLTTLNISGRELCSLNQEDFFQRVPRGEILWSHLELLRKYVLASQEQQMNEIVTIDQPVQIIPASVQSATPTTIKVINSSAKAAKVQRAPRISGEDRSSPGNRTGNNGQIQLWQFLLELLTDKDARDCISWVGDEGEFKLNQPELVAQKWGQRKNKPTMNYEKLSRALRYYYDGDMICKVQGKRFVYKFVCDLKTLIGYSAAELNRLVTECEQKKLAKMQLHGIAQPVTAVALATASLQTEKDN
How it was run: as §1

ERG = molecular target: T4, ERG (Homo sapiens, UniProt P11308 1-479); settings: protein: recombinant; tags: N-terminal GST; dsDNA, one strand shown
T4 sequence: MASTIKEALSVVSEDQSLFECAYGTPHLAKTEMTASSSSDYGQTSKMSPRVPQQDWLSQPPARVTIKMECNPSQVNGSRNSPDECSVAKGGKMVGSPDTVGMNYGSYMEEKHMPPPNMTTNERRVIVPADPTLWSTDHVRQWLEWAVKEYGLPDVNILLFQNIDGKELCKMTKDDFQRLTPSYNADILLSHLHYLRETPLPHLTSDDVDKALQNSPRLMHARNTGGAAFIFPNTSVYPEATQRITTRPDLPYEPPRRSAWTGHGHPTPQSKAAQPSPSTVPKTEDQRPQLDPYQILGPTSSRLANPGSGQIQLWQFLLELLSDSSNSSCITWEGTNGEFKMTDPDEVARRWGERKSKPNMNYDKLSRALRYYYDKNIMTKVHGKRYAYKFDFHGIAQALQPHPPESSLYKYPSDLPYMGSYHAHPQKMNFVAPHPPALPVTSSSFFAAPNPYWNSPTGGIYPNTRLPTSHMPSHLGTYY
How it was run: as §1

ELF1 = ELF1 (Homo sapiens, UniProt P32519 1-619); settings: protein: recombinant; tags: N-terminal GST; dsDNA, one strand shown
How it was run: as §1

EHF = molecular target: T5, EHF (Homo sapiens, UniProt Q9NZC4 1-300); settings: protein: recombinant; tags: N-terminal GST; dsDNA, one strand shown
T5 sequence: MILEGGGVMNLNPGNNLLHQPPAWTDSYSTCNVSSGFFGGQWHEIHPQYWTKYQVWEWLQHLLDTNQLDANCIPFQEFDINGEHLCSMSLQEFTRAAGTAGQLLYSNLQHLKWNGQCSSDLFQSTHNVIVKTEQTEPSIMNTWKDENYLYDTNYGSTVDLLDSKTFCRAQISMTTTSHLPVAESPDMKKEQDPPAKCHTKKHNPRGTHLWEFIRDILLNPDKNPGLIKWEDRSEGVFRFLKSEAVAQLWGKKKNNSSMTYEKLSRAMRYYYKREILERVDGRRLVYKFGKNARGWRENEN
How it was run: as §1

SPI1 = SPI1 (Homo sapiens, UniProt P17947 1-270); settings: protein: recombinant; tags: N-terminal GST; dsDNA, one strand shown
How it was run: as §1

SPIB = SPIB (Homo sapiens, UniProt Q01892 1-262); settings: protein: recombinant; tags: N-terminal GST; dsDNA, one strand shown
How it was run: as §1

ELK3 = molecular target: T6, ELK3 (Homo sapiens, UniProt P41970 1-407); settings: protein: recombinant; tags: N-terminal GST; dsDNA, one strand shown
T6 sequence: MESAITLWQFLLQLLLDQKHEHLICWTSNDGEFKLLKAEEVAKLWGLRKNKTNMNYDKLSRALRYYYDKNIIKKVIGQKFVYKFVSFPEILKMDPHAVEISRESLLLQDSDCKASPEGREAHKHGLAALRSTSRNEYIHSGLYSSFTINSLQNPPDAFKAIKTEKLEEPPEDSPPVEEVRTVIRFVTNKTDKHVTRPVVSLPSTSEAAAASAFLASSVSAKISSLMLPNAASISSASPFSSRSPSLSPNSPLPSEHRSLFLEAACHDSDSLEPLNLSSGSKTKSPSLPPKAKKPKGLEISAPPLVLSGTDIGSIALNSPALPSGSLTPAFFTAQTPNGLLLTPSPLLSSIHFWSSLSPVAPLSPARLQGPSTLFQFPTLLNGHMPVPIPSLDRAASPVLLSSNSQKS
How it was run: as §1

FEV = molecular target: T7, FEV (Homo sapiens, UniProt Q99581 1-238); settings: protein: recombinant; tags: N-terminal GST; dsDNA, one strand shown
T7 sequence: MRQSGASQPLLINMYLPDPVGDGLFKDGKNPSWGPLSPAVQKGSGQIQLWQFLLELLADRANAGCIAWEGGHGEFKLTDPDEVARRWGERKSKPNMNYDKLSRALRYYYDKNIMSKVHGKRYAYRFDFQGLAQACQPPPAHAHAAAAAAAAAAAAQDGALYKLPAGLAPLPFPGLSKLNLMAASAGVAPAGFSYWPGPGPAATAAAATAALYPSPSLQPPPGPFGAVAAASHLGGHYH
How it was run: as §1

ETV5 = ETV5 (Homo sapiens, UniProt P41161 1-510); settings: protein: recombinant; tags: N-terminal GST; dsDNA, one strand shown
How it was run: as §1

HSF1 = HSF1 (Homo sapiens, UniProt Q00613 1-529); settings: protein: recombinant; tags: N-terminal GST; chain copies: 3; dsDNA, one strand shown
How it was run: as §1

SPIC = molecular target: T8, SPIC (Homo sapiens, UniProt Q8N5J4 1-248); settings: protein: recombinant; tags: N-terminal GST; dsDNA, one strand shown
T8 sequence: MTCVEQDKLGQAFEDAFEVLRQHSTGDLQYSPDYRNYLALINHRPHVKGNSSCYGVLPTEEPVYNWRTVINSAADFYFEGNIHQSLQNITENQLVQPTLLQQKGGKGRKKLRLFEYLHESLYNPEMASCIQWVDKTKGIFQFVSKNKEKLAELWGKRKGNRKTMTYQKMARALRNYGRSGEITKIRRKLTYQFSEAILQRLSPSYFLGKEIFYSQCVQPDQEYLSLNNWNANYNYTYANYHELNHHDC
How it was run: as §1

ELF4 = ELF4 (Homo sapiens, UniProt Q99607 1-663); settings: protein: recombinant; tags: N-terminal GST; dsDNA, one strand shown
How it was run: as §1

ELK4 = molecular target: T9, ELK4 (Homo sapiens, UniProt P28324-2 1-405); settings: protein: recombinant; tags: N-terminal GST; dsDNA, one strand shown
T9 sequence: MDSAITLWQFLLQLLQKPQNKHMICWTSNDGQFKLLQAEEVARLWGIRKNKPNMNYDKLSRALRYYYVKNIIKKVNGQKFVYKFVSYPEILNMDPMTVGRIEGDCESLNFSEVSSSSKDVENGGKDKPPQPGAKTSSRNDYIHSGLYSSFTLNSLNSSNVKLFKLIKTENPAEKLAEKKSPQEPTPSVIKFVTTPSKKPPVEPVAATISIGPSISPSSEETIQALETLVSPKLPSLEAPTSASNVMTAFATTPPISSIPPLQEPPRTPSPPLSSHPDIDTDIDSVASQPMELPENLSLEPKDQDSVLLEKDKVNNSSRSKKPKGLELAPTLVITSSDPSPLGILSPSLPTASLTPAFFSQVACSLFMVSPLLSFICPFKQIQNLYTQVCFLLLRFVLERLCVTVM
How it was run: as §1

ETV2 = molecular target: T10, ETV2 (Homo sapiens, UniProt O00321 1-342); settings: protein: recombinant; tags: N-terminal GST; dsDNA, one strand shown
T10 sequence: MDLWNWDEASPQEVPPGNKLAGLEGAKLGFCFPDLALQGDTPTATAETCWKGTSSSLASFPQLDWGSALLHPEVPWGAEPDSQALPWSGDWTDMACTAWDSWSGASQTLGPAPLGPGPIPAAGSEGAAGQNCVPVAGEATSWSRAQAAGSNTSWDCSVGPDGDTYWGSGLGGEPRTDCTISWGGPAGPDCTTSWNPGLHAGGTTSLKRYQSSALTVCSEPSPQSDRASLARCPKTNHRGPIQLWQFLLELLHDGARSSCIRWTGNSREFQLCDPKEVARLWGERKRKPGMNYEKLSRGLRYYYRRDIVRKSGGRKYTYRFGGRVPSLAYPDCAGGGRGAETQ
How it was run: as §1

ELF3 = molecular target: T11, ELF3 (Homo sapiens, UniProt P78545 1-371); settings: protein: recombinant; tags: N-terminal GST; dsDNA, one strand shown
T11 sequence: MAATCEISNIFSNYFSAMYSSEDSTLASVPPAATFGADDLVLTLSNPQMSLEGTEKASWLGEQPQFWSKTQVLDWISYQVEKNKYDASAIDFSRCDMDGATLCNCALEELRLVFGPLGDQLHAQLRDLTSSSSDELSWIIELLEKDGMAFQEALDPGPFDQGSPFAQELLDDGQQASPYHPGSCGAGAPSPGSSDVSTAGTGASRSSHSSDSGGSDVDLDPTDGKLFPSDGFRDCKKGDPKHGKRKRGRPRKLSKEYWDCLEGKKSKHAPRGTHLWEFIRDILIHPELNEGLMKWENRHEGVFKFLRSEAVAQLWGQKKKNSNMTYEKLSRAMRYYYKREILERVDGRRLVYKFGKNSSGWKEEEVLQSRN
How it was run: as §1

ETV1 = ETV1 (Homo sapiens, UniProt P50549 1-477); settings: protein: recombinant; tags: N-terminal GST; dsDNA, one strand shown
How it was run: as §1

SPIB, sequence (Q01892 whole entry): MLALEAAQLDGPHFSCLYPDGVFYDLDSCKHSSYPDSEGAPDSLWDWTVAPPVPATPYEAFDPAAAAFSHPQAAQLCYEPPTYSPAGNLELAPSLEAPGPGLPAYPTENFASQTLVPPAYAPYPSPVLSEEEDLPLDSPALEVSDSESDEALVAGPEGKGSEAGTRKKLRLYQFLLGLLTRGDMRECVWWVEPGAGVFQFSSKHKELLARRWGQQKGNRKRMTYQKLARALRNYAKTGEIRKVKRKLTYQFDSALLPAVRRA
ETV5, sequence (P41161 whole entry): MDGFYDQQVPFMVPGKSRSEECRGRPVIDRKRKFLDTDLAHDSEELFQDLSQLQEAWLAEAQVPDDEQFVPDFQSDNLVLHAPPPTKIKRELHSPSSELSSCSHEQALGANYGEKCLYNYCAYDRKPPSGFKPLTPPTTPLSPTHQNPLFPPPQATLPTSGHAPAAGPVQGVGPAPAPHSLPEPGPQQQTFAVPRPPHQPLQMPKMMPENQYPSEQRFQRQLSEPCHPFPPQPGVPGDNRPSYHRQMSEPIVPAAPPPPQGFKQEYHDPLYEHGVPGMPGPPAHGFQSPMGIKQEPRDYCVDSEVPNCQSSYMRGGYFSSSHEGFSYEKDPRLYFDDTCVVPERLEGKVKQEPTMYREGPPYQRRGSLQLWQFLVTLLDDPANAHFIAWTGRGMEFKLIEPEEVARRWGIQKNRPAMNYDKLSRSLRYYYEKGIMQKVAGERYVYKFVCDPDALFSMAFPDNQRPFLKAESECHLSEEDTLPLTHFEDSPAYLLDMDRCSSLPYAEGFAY
ETV1, sequence (P50549 whole entry): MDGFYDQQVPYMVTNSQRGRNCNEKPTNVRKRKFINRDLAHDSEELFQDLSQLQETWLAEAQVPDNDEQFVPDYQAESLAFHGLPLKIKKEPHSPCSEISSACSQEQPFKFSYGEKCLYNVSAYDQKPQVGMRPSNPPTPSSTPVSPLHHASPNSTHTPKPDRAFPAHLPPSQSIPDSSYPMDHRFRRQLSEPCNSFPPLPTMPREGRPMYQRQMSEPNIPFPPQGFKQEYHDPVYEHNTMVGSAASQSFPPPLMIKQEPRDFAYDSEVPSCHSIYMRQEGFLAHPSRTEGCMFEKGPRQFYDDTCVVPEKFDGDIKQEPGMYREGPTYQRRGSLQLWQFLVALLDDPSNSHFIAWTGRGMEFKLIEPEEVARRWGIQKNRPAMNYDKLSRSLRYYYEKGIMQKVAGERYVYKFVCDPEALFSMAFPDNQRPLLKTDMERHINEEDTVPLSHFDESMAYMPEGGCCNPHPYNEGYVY
HSF1, sequence (Q00613 whole entry): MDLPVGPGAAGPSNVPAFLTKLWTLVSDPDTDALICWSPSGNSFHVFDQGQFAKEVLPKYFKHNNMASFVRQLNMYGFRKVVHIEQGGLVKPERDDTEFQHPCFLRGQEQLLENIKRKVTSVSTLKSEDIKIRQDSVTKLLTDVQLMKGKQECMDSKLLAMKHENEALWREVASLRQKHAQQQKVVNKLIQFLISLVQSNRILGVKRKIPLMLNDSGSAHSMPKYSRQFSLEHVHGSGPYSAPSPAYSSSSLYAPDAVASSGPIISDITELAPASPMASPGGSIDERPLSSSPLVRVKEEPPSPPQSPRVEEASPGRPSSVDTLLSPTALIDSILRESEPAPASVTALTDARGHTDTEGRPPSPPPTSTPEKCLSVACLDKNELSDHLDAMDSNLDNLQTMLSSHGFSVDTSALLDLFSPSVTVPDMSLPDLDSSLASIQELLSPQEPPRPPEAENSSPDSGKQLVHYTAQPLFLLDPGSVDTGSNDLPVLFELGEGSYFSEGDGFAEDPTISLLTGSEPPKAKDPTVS
ELF1, sequence (P32519 whole entry): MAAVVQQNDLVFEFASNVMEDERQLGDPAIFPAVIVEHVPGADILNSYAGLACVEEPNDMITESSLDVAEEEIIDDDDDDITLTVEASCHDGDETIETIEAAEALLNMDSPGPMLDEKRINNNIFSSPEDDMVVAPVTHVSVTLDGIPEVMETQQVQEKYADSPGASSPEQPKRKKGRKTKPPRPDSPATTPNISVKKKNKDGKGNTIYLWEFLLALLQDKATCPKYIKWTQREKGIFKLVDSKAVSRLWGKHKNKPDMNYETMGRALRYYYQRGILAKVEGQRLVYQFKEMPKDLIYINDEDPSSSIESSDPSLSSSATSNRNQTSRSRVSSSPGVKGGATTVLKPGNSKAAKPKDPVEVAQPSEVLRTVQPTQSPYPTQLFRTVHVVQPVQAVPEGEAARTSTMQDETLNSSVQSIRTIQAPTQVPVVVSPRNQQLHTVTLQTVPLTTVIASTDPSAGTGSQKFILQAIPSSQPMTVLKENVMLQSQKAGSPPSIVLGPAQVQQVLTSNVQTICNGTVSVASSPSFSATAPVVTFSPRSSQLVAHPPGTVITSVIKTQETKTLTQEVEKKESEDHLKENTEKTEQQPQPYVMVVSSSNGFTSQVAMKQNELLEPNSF
ELF4, sequence (Q99607 whole entry): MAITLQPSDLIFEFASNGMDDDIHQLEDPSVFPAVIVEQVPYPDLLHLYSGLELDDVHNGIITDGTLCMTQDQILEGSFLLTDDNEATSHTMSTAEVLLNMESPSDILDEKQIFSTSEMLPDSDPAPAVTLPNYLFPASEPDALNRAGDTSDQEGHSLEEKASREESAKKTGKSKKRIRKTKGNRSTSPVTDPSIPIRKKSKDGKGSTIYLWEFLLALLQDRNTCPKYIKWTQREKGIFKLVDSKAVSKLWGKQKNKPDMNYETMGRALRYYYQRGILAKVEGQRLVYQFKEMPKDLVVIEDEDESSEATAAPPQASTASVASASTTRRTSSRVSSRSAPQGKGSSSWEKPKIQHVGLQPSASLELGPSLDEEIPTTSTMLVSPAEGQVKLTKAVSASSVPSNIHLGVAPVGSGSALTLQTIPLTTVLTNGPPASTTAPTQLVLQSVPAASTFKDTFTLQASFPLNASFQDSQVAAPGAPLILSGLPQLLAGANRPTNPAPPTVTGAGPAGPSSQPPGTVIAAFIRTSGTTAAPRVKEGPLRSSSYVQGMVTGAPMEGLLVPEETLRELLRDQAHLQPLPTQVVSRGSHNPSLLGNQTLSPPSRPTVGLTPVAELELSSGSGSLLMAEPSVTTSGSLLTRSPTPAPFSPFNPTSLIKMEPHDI

Q: For ACCATC, which binding signal (FLI1) is on record?
A: 1.18 fold enrichment (6-mer frequency, TF over GST control)

Q: What about the binding signal (ELK1) of the same sequence?
A: 1.14 fold enrichment (6-mer frequency, TF over GST control)

Q: And the binding signal (GABPA)?
A: 1.19 fold enrichment (6-mer frequency, TF over GST control)

Q: What about the binding signal (ERG) of the same sequence?
A: 1.1 fold enrichment (6-mer frequency, TF over GST control)

Q: What about the binding signal (ELF1) of the same sequence?
A: 1.21 fold enrichment (6-mer frequency, TF over GST control)

Q: And the binding signal (EHF)?
A: 1.12 fold enrichment (6-mer frequency, TF over GST control)

Q: What about the binding signal (SPI1) of the same sequence?
A: 1.15 fold enrichment (6-mer frequency, TF over GST control)

Q: What about the binding signal (SPIB) of the same sequence?
A: 1.07 fold enrichment (6-mer frequency, TF over GST control)

Q: What about the binding signal (ELK3) of the same sequence?
A: 1.24 fold enrichment (6-mer frequency, TF over GST control)

Q: What about the binding signal (FEV) of the same sequence?
A: 1.13 fold enrichment (6-mer frequency, TF over GST control)

Q: What about the binding signal (ETV5) of the same sequence?
A: 1.11 fold enrichment (6-mer frequency, TF over GST control)

Q: What about the binding signal (HSF1) of the same sequence?
A: 1.14 fold enrichment (6-mer frequency, TF over GST control)

Q: And the binding signal (SPIC)?
A: 1.02 fold enrichment (6-mer frequency, TF over GST control)

Q: What about the binding signal (ELF4) of the same sequence?
A: 1.12 fold enrichment (6-mer frequency, TF over GST control)

Q: What about the binding signal (ELK4) of the same sequence?
A: 1.13 fold enrichment (6-mer frequency, TF over GST control)

Q: What about the binding signal (ETV2) of the same sequence?
A: 1.06 fold enrichment (6-mer frequency, TF over GST control)

Q: What about the binding signal (ELF3) of the same sequence?
A: 1.19 fold enrichment (6-mer frequency, TF over GST control)

Q: What about the binding signal (ETV1) of the same sequence?
A: 1.03 fold enrichment (6-mer frequency, TF over GST control)
